Our source for the Potency values is PubChem BioAssay AID504427 (National Center for Advancing Translational Sciences (NCATS), 2011).

The list shows a part of the results. Activity calls are given as the source filed them.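 How the source made its calls: active means compound that inhibits Clk2 kinase in the dose series, with an IC50 potency reported; inactive means no inhibition seen.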

Dual specificity protein kinase CLK2 (Homo sapiens), sequence (P49760 whole entry, looked up, canonical isoform): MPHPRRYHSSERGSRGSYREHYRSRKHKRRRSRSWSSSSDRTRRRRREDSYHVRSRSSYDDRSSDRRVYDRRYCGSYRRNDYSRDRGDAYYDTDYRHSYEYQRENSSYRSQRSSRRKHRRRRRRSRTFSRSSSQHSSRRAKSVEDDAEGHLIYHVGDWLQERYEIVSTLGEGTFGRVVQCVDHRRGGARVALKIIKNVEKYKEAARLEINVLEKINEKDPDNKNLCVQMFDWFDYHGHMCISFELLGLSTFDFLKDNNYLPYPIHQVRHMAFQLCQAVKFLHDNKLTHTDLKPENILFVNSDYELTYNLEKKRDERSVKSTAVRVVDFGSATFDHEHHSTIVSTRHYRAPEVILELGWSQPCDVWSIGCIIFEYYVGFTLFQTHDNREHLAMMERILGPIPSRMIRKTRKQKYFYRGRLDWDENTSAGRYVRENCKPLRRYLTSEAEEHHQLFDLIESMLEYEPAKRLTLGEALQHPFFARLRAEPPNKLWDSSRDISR

For the test, the target named is Dual specificity protein kinase CLK2 (Homo sapiens) (UniProt P49760). The test is described as follows: Kinase Inhibition Study on Inhibitors of CDC-like Kinase 2 (Reaction Biology data). The conditions noted are these: Reaction Biology kinase assay, 10 uM ATP. The source says:
NIH Molecular Libraries Probe Production Centers Network [MLPCN] NIH Chemical Genomics Center [NCGC] MLPCN Grant: 1R03MH084827-01 Assay Submitter (PI): Tom Misteli NCGC Assay Overview: Alternative splicing of pre-mRNAs plays a major role in the regulation of eukaryotic gene expression. Alternative splicing is now thought to be one of the primary reasons for the complexity of higher organisms leading to an average of three protein isoforms per gene. Aberrant splicing can lead to a number of diseases and is known to play a role in rare genetic diseases such as progeria syndrome. Hutchinson-Gilford Progeria Syndrome (HGPS) is a pediatric premature aging disease caused by a spontaneous mutation in the lamin A/C (LMNA) gene due to a single point mutation in the lamin A gene effecting 1 in 4 million people. To identify both specific splicing modulators of the lamin A gene as well as general splicing modulators, a cell-based HTS assay was developed using a minigene reporter system (AIDs, 1459 & 1487). […] This AID summarizes the characterization of lead compounds in Clk2.
All kinase reactions were performed using 10 uM ATP in the assay. 100% activity was taken from kinase reactions with DMSO alone (the vehicle used for compound stock solutions).
`c1nc(N2CCOCC2)c2cc(-c3ccc4c(c3)OCO4)ccc2n1`: the Potency was 1.67 µM (active).
Under `CN(Cc1cncn1C)c1ncnc2ccc(-c3ccc4c(c3)OCO4)cc12` stands 15 µM (active); under `CC(Nc1ncnc2ccc(-c3ccc4c(c3)OCO4)cc12)c1ccco1` (centres undefined), 8.37 µM (active); under `c1coc(CCNc2ncnc3ccc(-c4ccc5c(c4)OCO5)cc23)c1`, 0.801 µM (active).
